Assay results: article PMC8222333, “AsCas12a ultra nuclease facilitates the rapid generation of therapeutic cell medicines”
Substitutions are numbered along the chain they refer to.

B1: CAGG (dsDNA)
DNA 1: GCTATCTAGTGCTCAGTACGCACTGCAGGAGGAAACTTCTGGCAGGACCAGGTCATGAGATCGGAAGAGCACACGTCTGAACTCCAGTCA
DNA 2: TGACTGGAGTTCAGACGTGTGCTCTTCCGATCTCATGACCTGGTCCTGCCAGAAGTTTCCTCCTGCAGTGCGTACTGAGCACTAGATAGC
RNA: AAUUUCUACUCUUGUAGAUAGGAAACUUCUGGCAGGACC
B2: CCAA (dsDNA)
DNA 1: B1 DNA 1 with A27C, G28A, G29A
DNA 2: B1 DNA 2 with C62T, C63T, T64G
RNA: B1 RNA
B3: CATT (dsDNA)
DNA 1: B1 DNA 1 with G28T, G29T
DNA 2: B1 DNA 2 with C62A, C63A
RNA: B1 RNA
B4: CGAA (dsDNA)
DNA 1: B1 DNA 1 with A27G, G28A, G29A
DNA 2: B1 DNA 2 with C62T, C63T, T64C
RNA: B1 RNA
B5: CCGC (dsDNA)
DNA 1: B1 DNA 1 with A27C, G29C
DNA 2: B1 DNA 2 with C62G, T64G
RNA: B1 RNA
B6: CCCT (dsDNA)
DNA 1: B1 DNA 1 with A27C, G28C, G29T
DNA 2: B1 DNA 2 with C62A, C63G, T64G
RNA: B1 RNA
B7: CCAC (dsDNA)
DNA 1: B1 DNA 1 with A27C, G28A, G29C
DNA 2: B1 DNA 2 with C62G, C63T, T64G
RNA: B1 RNA
B8: CCAG (dsDNA)
DNA 1: B1 DNA 1 with A27C, G28A
DNA 2: B1 DNA 2 with C63T, T64G
RNA: B1 RNA
B9: CGAT (dsDNA)
DNA 1: B1 DNA 1 with A27G, G28A, G29T
DNA 2: B1 DNA 2 with C62A, C63T, T64C
RNA: B1 RNA
B10: CGAG (dsDNA)
DNA 1: B1 DNA 1 with A27G, G28A
DNA 2: B1 DNA 2 with C63T, T64C
RNA: B1 RNA
B11: CGAC (dsDNA)
DNA 1: B1 DNA 1 with A27G, G28A, G29C
DNA 2: B1 DNA 2 with C62G, C63T, T64C
RNA: B1 RNA
B12: CCGA (dsDNA)
DNA 1: B1 DNA 1 with A27C, G29A
DNA 2: B1 DNA 2 with C62T, T64G
RNA: B1 RNA
B13: CAGT (dsDNA)
DNA 1: B1 DNA 1 with G29T
DNA 2: B1 DNA 2 with C62A
RNA: B1 RNA
B14: CCGT (dsDNA)
DNA 1: B1 DNA 1 with A27C, G29T
DNA 2: B1 DNA 2 with C62A, T64G
RNA: B1 RNA
B15: CGCC (dsDNA)
DNA 1: B1 DNA 1 with A27G, G28C, G29C
DNA 2: B1 DNA 2 with C62G, C63G, T64C
RNA: B1 RNA
B16: CGCA (dsDNA)
DNA 1: B1 DNA 1 with A27G, G28C, G29A
DNA 2: B1 DNA 2 with C62T, C63G, T64C
RNA: B1 RNA
B17: CCAT (dsDNA)
DNA 1: B1 DNA 1 with A27C, G28A, G29T
DNA 2: B1 DNA 2 with C62A, C63T, T64G
RNA: B1 RNA

biological target: dAsCas12a S542R (Acidaminococcus sp., UniProt U2UMQ6 1-1307, S542R;D908A;E993A;D1235A); test: Spec-seq (native PAGE EMSA with sequencing of bound and unbound); 25 mM Tris-HCl pH 7.4, 150 mM KCl, 5 mM MgCl2, 10% glycerol, 1 mM DTT, 40 ng/uL salmon sperm DNA; 400 nM Cas12a, 480 nM crRNA, 50 nM library, 37 C 1 h; native PAGE at room temperature; high values mean tight binding; settings: protein: recombinant
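Note: relative affinity from the bound to unbound sequence frequency ratio in Spec-seq.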

Binder	binding signal
B1	-8.98 lnKA
B2	-8.66 lnKA
B3	-8.56 lnKA
B4	-8.66 lnKA
B5	-8.39 lnKA
B6	-7.57 lnKA
B7	-8.4 lnKA
B8	-8.95 lnKA
B9	-8.8 lnKA
B10	-8.83 lnKA
B11	-8.8 lnKA
B12	-8.62 lnKA
B13	-8.61 lnKA
B14	-8.47 lnKA
B15	-8.54 lnKA
B16	-8.48 lnKA
B17	-8.87 lnKA

biological target: d-enCas12a (Acidaminococcus sp., UniProt U2UMQ6 1-1307, E174R;S542R;K548R;D908A;E993A;D1235A); test: as above; settings: protein: recombinant

Binder	binding signal
B1	-5.82 lnKA
B2	-5.83 lnKA
B3	-5.39 lnKA
B4	-5.81 lnKA
B5	-5.85 lnKA
B6	-5.17 lnKA
B7	-5.65 lnKA
B8	-5.72 lnKA
B9	-5.8 lnKA
B10	-5.83 lnKA
B11	-5.58 lnKA
B12	-5.74 lnKA
B13	-5.67 lnKA
B14	-5.88 lnKA
B15	-1.48 lnKA
B16	-2.19 lnKA
B17	-5.81 lnKA

biological target: d-enCas12a-Ultra (Acidaminococcus sp., UniProt U2UMQ6 1-1307, E174R;S542R;K548R;M537R;F870L;D908A;E993A;D1235A); test: as above; settings: protein: recombinant

Binder	binding signal
B1	-3.56 lnKA
B2	-3.39 lnKA
B3	-2.95 lnKA
B4	-3.32 lnKA
B5	-3.33 lnKA
B6	-1.7 lnKA
B7	-3.37 lnKA
B8	-3.45 lnKA
B9	-3.4 lnKA
B10	-3.31 lnKA
B11	-2.94 lnKA
B12	-3.44 lnKA
B13	-3.37 lnKA
B14	-3.38 lnKA
B15	-0.384 lnKA
B16	-0.537 lnKA
B17	-3.45 lnKA
